Results from paper PMC5913336, “True equilibrium measurement of transcription factor-DNA binding affinities using automated polarization microscopy”.

target: T1, Pan (Drosophila melanogaster, UniProt P91943 258-356); experiment: FP; 33 mM phosphate pH 7.0, 90 mM NaCl, 0.01% Tween 20, 0.1 mM DTT, 0.5% agarose; room temperature; conditions: tags: N-GST (pGEX-6P-1, kept); dsDNA, one strand shown
T1 sequence: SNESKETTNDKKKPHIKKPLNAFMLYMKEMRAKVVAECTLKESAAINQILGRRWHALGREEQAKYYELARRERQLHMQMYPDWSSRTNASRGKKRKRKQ

Sequence	binding signal
GGTCTTTGATAAA	1.08 Kd / Kd of best base at the position
AGTCTTTCATAAA	8.7 Kd / Kd of best base at the position
AGTCTTGGATAAA	5.87 Kd / Kd of best base at the position
AGTCTGTGATAAA	7.87 Kd / Kd of best base at the position
AGTGTTTGATAAA	2.49 Kd / Kd of best base at the position
ACTCTTTGATAAA	1.97 Kd / Kd of best base at the position
AGTCTTTGATAGA	1.78 Kd / Kd of best base at the position
AGTCTTTGTTAAA	4.66 Kd / Kd of best base at the position
AGTCTTTGATATA	1.14 Kd / Kd of best base at the position
TGTCTTTGATAAA	1.34 Kd / Kd of best base at the position
AGGCTTTGATAAA	4.74 Kd / Kd of best base at the position
AGTCTTTGCTAAA	2.06 Kd / Kd of best base at the position
AGTCTTTGATACA	2.07 Kd / Kd of best base at the position
AGTCTTTGAAAAA	2.52 Kd / Kd of best base at the position
AGTCTCTGATAAA	9.73 Kd / Kd of best base at the position
AGTCCTTGATAAA	5.41 Kd / Kd of best base at the position
AGTTTTTGATAAA	5.89 Kd / Kd of best base at the position
AGTCTTTGACAAA	4.34 Kd / Kd of best base at the position
AGTCTTTTATAAA	3.15 Kd / Kd of best base at the position

Sequence	binding signal
AGCCTTTGATAAA	2.89 Kd / Kd of best base at the position
CGTCTTTGATAAA	2.92 Kd / Kd of best base at the position
AGTCTTTGATAAC	4.04 Kd / Kd of best base at the position
AATCTTTGATAAA	6.88 Kd / Kd of best base at the position
AGTCTTTGATGAA	1.49 Kd / Kd of best base at the position
AGTCTTTGATAAT	1.35 Kd / Kd of best base at the position
AGTCTTTAATAAA	4.58 Kd / Kd of best base at the position
AGTCATTGATAAA	7.68 Kd / Kd of best base at the position
AGTCTTTGATAAG	3.01 Kd / Kd of best base at the position
AGTCTTTGATTAA	1.63 Kd / Kd of best base at the position
ATTCTTTGATAAA	1.9 Kd / Kd of best base at the position
AGTCTTCGATAAA	7.5 Kd / Kd of best base at the position
AGTCTTTGGTAAA	1.21 Kd / Kd of best base at the position
AGTATTTGATAAA	5.89 Kd / Kd of best base at the position
AGTCTTTGAGAAA	1.72 Kd / Kd of best base at the position
AGTCTTAGATAAA	10.4 Kd / Kd of best base at the position
AGTCTATGATAAA	8.1 Kd / Kd of best base at the position
AGTCGTTGATAAA	9.13 Kd / Kd of best base at the position
